Records with an inconclusive call do not appear. The source made the active and inactive calls. How the source made its calls: active means hit-call score of the fitted dose curve at least 0.9, where 1 is the maximum; inconclusive means response in the unintended direction; inactive means score below 0.9.
The compounds below were run against Estrogen-related receptor gamma (Homo sapiens) (UniProt P62508) (assay: ATG_ERRg_TRANS: Attagene TRANS-FACTORIAL HepG2 Assay for human Estrogen-Related Receptor gamma (ERRg) (AID 2282977;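 further: hits increase reporter signal over DMSO so potencies reflect activators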)). Details: HepG2 Attagene TRANS reporter, ERRg transactivation.
Sequence of Estrogen-related receptor gamma (Homo sapiens) (P62508 whole entry, looked up): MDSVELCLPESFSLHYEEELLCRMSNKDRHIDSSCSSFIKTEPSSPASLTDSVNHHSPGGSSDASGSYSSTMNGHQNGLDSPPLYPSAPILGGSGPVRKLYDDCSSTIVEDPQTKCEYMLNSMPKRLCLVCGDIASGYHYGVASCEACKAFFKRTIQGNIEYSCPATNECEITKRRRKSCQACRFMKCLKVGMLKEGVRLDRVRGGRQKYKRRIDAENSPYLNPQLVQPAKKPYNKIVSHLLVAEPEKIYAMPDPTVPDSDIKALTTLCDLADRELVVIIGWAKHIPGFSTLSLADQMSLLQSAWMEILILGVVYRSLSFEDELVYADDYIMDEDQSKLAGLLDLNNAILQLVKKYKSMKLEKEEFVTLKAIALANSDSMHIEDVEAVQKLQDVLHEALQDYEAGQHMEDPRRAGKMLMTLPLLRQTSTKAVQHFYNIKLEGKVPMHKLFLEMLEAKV
Experimental: ATG_TRANS is a cell-based, multiplexed-readout assay that uses HepG2, a human liver cell line, with measurements taken at 24 hours after chemical dosing in a 24-well plate.ATG_ERRg_TRANS is one of 30 assay component(s) measured or calculated from the ATG_TRANS assay. It is designed to make measurements of mRNA induction, a form of inducible reporter, as detected with fluorescence intensity signals by Reverse transcription polymerase chain reaction (RT-PCR) and Capillary electrophoresis technology.Data from the assay component ATG_ERRg_TRANS was analyzed into 1 assay endpoint. This assay endpoint, ATG_ERRg_TRANS, was analyzed in the positive analysis fitting direction relative to DMSO as the negative control and baseline of activity. Using a type of inducible reporter, measures of mRNA for gain-of-signal activity can be used to understand the reporter gene at the transcription factor-level as they relate to the gene ESRRG. Furthermore, this assay endpoint can be referred to as a primary readout, because this assay has produced multiple assay endpoints where this one serves a reporter gene function. To generalize the intended target to other relatable targets, this assay endpoint is annotated to the nuclear receptor intended target family, where the subfamily is steroidal.
Human liver HepG2 cells are transiently transfected with multiple reporter transcription units (MRTUs) in 6-well plates using FuGene 6 reagent (Roche; 3 ml FuGene/1 mg DNA). The MRTU constructs are regulated by a cis-regulating element (promoter). […] A major difference between the CIS and TRANS system is that in CIS activities of endogenous TFs are measured, whereas the TRANS assay evaluates changes in activities of exogenous, chimeric NR-Gal4 proteins. […] At the end of 24 hour incubation, total RNA was isolated using TriZol reagent (Invitrogen). The isolated RNA is then reverse-transcribed using oligo(dT) primer and Mo-MLV reverse transcriptase (Invitrogen) with DNAse I (Ambion) treatment for 30 min. The one-tenth of the produced cDNA was amplified by PCR using Taq DNA polymerase (Invitrogen) and two reporter sequence-specific primers. The PCR products were fluorescently labeled by primer extension with 6-arboxyfluorescein (6-FAM) 5'-labeled reporter sequence-specific primer (2 min at 95 C, 20 s at 68 C and 10 min at 72 C) and these products were digested with 5U of HpaI (New England Biolabs) for 2h at 37 C. The fragments were purified using Qiaquick PCR columns (Qiagen), analyzed on an ABI 3130xL genetic analyzer (Applied Biosystems) with peak positions identified by using a set of X-rhodamine (ROX)-labeled MapMarker1000 molecular weight standards (BioVentures). The raw capillary electrophoresis data was processed using Attagraph software (Attagene).
With O=C1C2(Cl)C3(Cl)C4(Cl)C(Cl)(Cl)C5(Cl)C3(Cl)C1(Cl)C5(Cl)C24Cl (stereo not drawn) the outcome was “inactive”.
O=[N+]([O-])c1ccc(O)c([N+](=O)[O-])c1 was tested, and the outcome was “inactive”.
In the case of C[C@@H]1C[C@@H]([C@H](O)CC2CC(=O)NC(=O)C2)C(=O)[C@@H](C)C1, the outcome is reported as “inactive”.
With ClC1(Cl)C2(Cl)C3(Cl)C4(Cl)C(Cl)(Cl)C5(Cl)C3(Cl)C1(Cl)C5(Cl)C24Cl (stereo not drawn) the outcome was “inactive”.
In the case of COc1ccccc1OC, the outcome is reported as “inactive”.
With O=c1[nH]c(=O)[nH]c(=O)[nH]1 the outcome was “inactive”.
With c1ccc(N=NNc2ccccc2)cc1 the outcome was “inactive”.
For BrCCBr, the outcome was “inactive”.
Nc1ncc([N+](=O)[O-])s1 was tested, and the outcome was “inactive”.
With CCc1ccccc1C the outcome was “inactive”.
O=C(Nc1ccc2[nH]ccc2c1)c1cc2cc(F)ccc2n1Cc1cccc(F)c1 was tested, and the outcome was “inactive”.
For COc1cccc(C=O)c1, the outcome was “inactive”.
NC(=O)O was tested, and the outcome was “inactive”.
In the case of CCN(CC)C(=O)Cl, the outcome is reported as “inactive”.
In the case of O=[N+]([O-])c1c(Cl)c(Cl)cc(Cl)c1Cl, the outcome is reported as “inactive”.
In the case of ClCCBr, the outcome is reported as “inactive”.
In the case of OCc1ccco1, the outcome is reported as “inactive”.
CCOP(=S)(OCC)Oc1ccc(S(C)=O)cc1 (stereo not drawn) was tested, and the outcome was “inactive”.
For O=C(c1ccccc1)C(Cl)Cl, the outcome was “inactive”.
In the case of CCSC(C)CC1CC(=O)C(C(CC)=NOC/C=C/Cl)=C(O)C1 (stereo not drawn), the outcome is reported as “inactive”.
For O=C1C(Cl)=C(Cl)C(=O)c2ccccc21, the outcome was “inactive”.
With CN(C)P(=O)(N(C)C)N(C)C the outcome was “inactive”.
Oc1c(I)cc(I)cc1I was tested, and the outcome was “inactive”.
COP(=S)(OC)Oc1ccc(S(=O)(=O)N(C)C)cc1 was tested, and the outcome was “inactive”.
With C(=NC1CCCCC1)=NC1CCCCC1 the outcome was “inactive”.
For COc1cc(-c2ccc(N)c(OC)c2)ccc1N, the outcome was “inactive”.
With CC(C)OC(=O)Nc1ccccc1 the outcome was “inactive”.
C=CC(=O)N(C)C was tested, and the outcome was “inactive”.
For CCOP(=S)(OCC)SCCS(=O)(=O)CC, the outcome was “inactive”.
With CCC[CH2][Sn]([Cl])([Cl])[Cl] the outcome was “inactive”.
With CC(C)C1CCC(Cc2ccc(Cl)cc2)C1(O)Cn1cncn1 (stereo not drawn) the outcome was “inactive”.
In the case of Nc1cccc(Cl)c1, the outcome is reported as “inactive”.
In the case of O=S(=O)(c1ccc(Cl)cc1)c1ccc(Cl)cc1, the outcome is reported as “inactive”.
CC(=O)C=C(C)C was tested, and the outcome was “inactive”.
In the case of O=C(O)C(F)(F)C(F)(F)C(F)(F)C(F)(F)C(F)(F)C(F)(F)C(F)(F)C(F)(F)C(F)(F)C(F)(F)F, the outcome is reported as “inactive”.
With ClCC(Cl)CCl the outcome was “inactive”.
With COP(=O)(OC)OC the outcome was “inactive”.
COP(=O)(OC)O/C(=C\Cl)c1cc(Cl)c(Cl)cc1Cl was tested, and the outcome was “inactive”.

Reference: PubChem BioAssay (EPA / NIEHS)
